According to PubChem BioAssay:
Activity calls are given as the source filed them.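 Rule for the calls, unless noted: active = normalized viability below 100% at a tested concentration; inactive = the rest.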

Columns and labels:
[1] = ovarian cancer cell viability with rucaparib, profiling panel, oncology-focused library, rucaparib conditional (AID 1508598); settings: patient-derived ovarian cancer cells, CellTiter-Glo viability, 144 h, stronger effect = lower value
[2] = kinase inhibitors against Plasmodium liver-stage infection, cell-based, known kinase inhibitor set, luminescence, hepatoma host viability (AID 624392; call rule not given here;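 note: infected cells incubated roughly two days before readout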); settings: Plasmodium liver stage in hepatoma cells, luciferase luminescence, concentration not given here; liver cell % of control: measured here: host liver cell viability; parasite % of control: stronger effect = lower value
[3] = modulators of glucocorticoid suppression of NF-kB, cell-based, luciferase, IL-1B stimulus, dexamethasone (AID 624486; call rule not given here;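 for percent of negative control (+Dex): 100% = mean signal of vehicle control wells on the plate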); settings: NF-kB luciferase reporter, IL-1B + dexamethasone, luminescence; percent of negative control (+Dex): actives lie on both sides, concentration not given here; z-score: measured here: IL-1B alone, no Dex
[4] = kinase inhibitors altering Pseudomonas killing of worms, whole organism (AID 651566; call rule not given here;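 note: tested at 14 µM; sign flipped so higher z means a lower ratio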); settings: C. elegans killed by P. aeruginosa, survival ratio
[5] = activators of macrophage pro-inflammatory response, cell-based, murine, luminescence (AID 652131; call rule not given here); settings: murine macrophage pro-inflammatory reporter, stronger effect = higher value
[6] = survival rescue of mitochondrial mutant cells in low glucose, primary screen, MELAS cybrids, Rieske KO mouse fibroblasts, CellTiter-Glo (AID 1508586;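 active = mean z-score across replicates of 1.96 or higher in either the MELAS or the Rieske mutant cell line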;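 note: z relative to plate mean and SD of compound and empty wells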)
[7] = viability rescue of complex I mutant cybrids, primary screen, cell-based, galactose medium, ATP luminescence (AID 1645843;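 active = z-score of at least 1.8 in each of two replicates, scored against plate mean and spread of sample wells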;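 note: positive z means more ATP and so rescue of galactose-driven cybrid death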); settings: complex I mutant cybrid cells, 72 h, stronger effect = higher value
[8] = molecular target: NAD(+) hydrolase SARM1 (Homo sapiens) (UniProt Q6SZW1); assay: SARM1 TIR NADase inhibitors, cell lysate, NAD-Glo luminescence (AID 1508614;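 active = compound whose remaining NAD level is above about 45 nM, limit read from the data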;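 note: higher remaining NAD means stronger inhibition of SARM1 NADase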); settings: SAM-TIR HEK293T lysate NADase, at 1 µM, stronger effect = higher value
NAD(+) hydrolase SARM1 (Homo sapiens), sequence (Q6SZW1 whole entry, looked up): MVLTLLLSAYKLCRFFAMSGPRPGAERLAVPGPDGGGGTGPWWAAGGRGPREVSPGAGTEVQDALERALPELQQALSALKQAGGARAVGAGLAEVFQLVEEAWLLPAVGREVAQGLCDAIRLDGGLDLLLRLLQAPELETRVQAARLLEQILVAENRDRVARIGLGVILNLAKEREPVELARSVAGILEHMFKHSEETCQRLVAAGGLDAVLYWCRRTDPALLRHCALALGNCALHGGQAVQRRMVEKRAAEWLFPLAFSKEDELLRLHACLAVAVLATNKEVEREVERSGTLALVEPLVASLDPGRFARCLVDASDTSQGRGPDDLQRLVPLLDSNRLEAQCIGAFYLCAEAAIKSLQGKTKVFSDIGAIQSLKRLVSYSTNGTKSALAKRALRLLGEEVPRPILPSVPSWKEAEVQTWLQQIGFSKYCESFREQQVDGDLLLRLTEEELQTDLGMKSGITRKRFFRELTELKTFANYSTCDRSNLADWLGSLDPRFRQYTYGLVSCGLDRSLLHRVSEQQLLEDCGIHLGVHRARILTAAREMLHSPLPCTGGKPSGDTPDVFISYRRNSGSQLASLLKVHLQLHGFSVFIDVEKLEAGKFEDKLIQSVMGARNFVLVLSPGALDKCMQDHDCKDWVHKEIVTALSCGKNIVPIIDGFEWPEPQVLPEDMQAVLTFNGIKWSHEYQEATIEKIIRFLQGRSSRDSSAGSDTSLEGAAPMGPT

[9] = at 0.000305 µM, OCI-C5x cells, with rucaparib 10 µM, 100% = cells with rucaparib alone
[10] = at 0.000305 µM, OCI-C5x cells, without rucaparib
[11] = at 0.000305 µM, OCI-P5x cells, with rucaparib 20 µM, 100% = cells with rucaparib alone
[12] = at 0.000305 µM, OCI-P5x cells, without rucaparib
[13] = at 0.00122 µM, OCI-C5x cells, with rucaparib 10 µM, 100% = cells with rucaparib alone
[14] = at 0.00122 µM, OCI-C5x cells, without rucaparib
[15] = at 0.00122 µM, OCI-P5x cells, with rucaparib 20 µM, 100% = cells with rucaparib alone
[16] = at 0.00122 µM, OCI-P5x cells, without rucaparib
[17] = at 0.00488 µM, OCI-C5x cells, with rucaparib 10 µM, 100% = cells with rucaparib alone
[18] = at 0.00488 µM, OCI-C5x cells, without rucaparib
[19] = at 0.00488 µM, OCI-P5x cells, with rucaparib 20 µM, 100% = cells with rucaparib alone
[20] = at 0.00488 µM, OCI-P5x cells, without rucaparib
[21] = at 0.0195 µM, OCI-C5x cells, with rucaparib 10 µM, 100% = cells with rucaparib alone
[22] = at 0.0195 µM, OCI-C5x cells, without rucaparib
[23] = at 0.0195 µM, OCI-P5x cells, with rucaparib 20 µM, 100% = cells with rucaparib alone
[24] = at 0.0195 µM, OCI-P5x cells, without rucaparib
[25] = at 0.0781 µM, OCI-C5x cells, with rucaparib 10 µM, 100% = cells with rucaparib alone
[26] = at 0.0781 µM, OCI-C5x cells, without rucaparib
[27] = at 0.0781 µM, OCI-P5x cells, with rucaparib 20 µM, 100% = cells with rucaparib alone
[28] = at 0.0781 µM, OCI-P5x cells, without rucaparib
[29] = at 0.313 µM, OCI-C5x cells, with rucaparib 10 µM, 100% = cells with rucaparib alone
[30] = at 0.313 µM, OCI-C5x cells, without rucaparib
[31] = at 0.313 µM, OCI-P5x cells, with rucaparib 20 µM, 100% = cells with rucaparib alone
[32] = at 0.313 µM, OCI-P5x cells, without rucaparib
[33] = at 1.25 µM, OCI-C5x cells, with rucaparib 10 µM, 100% = cells with rucaparib alone
[34] = at 1.25 µM, OCI-C5x cells, without rucaparib
[35] = at 1.25 µM, OCI-P5x cells, with rucaparib 20 µM, 100% = cells with rucaparib alone
[36] = at 1.25 µM, OCI-P5x cells, without rucaparib
[37] = at 5 µM, OCI-C5x cells, with rucaparib 10 µM, 100% = cells with rucaparib alone
[38] = at 5 µM, OCI-C5x cells, without rucaparib
[39] = at 5 µM, OCI-P5x cells, with rucaparib 20 µM, 100% = cells with rucaparib alone
[40] = at 5 µM, OCI-P5x cells, without rucaparib
[41] = MELAS cybrid survival, CellTiter-Glo 48 h, stronger effect = higher value
[42] = Rieske KO mouse fibroblast survival, CellTiter-Glo 72 h

Nc1ncn([C@@H]2O[C@H](CO)[C@@H](O)[C@@H]2O)c(=O)n1
inactive: viability [1, 9] 104% | viability [1, 10] 128% | viability [1, 11] 103% | viability [1, 12] 125% | viability [1, 13] 108% | viability [1, 14] 132% | viability [1, 15] 102% | viability [1, 16] 123% | viability [1, 17] 114% | viability [1, 18] 122% | viability [1, 19] 102% | viability [1, 20] 116% | viability [1, 21] 114% | viability [1, 22] 129% | viability [1, 23] 110% | viability [1, 24] 119% | viability [1, 25] 117% | viability [1, 26] 119% | viability [1, 27] 110% | viability [1, 28] 122% | viability [1, 29] 112% | viability [1, 30] 124% | viability [1, 31] 114% | viability [1, 32] 122% | viability [1, 33] 110% | viability [1, 34] 123% | viability [1, 35] 105% | viability [1, 36] 111% | viability [1, 37] 107% | viability [1, 38] 109%
active: viability [1, 39] 97.7% | viability [1, 40] 99.1%

CCOc1ccc(Cc2cc([C@@H]3O[C@H](CO)[C@@H](O)[C@H](O)[C@@H]3O)ccc2Cl)cc1
inactive: viability [1, 9] 111% | viability [1, 10] 102% | viability [1, 13] 126% | viability [1, 14] 108% | viability [1, 17] 108% | viability [1, 18] 106% | viability [1, 19] 105% | viability [1, 21] 117% | viability [1, 22] 116% | viability [1, 23] 101% | viability [1, 24] 107% | viability [1, 25] 111% | viability [1, 26] 108% | viability [1, 27] 106% | viability [1, 28] 106% | viability [1, 29] 112% | viability [1, 30] 118% | viability [1, 31] 105% | viability [1, 32] 105% | viability [1, 33] 111% | viability [1, 34] 118% | viability [1, 36] 112% | viability [1, 37] 110% | viability [1, 38] 121% | viability [1, 39] 106% | viability [1, 40] 109%
active: viability [1, 11] 94.3% | viability [1, 12] 91.9% | viability [1, 15] 96.6% | viability [1, 16] 98.1% | viability [1, 20] 98.8% | viability [1, 35] 99.3%

Nc1nonc1-c1nc2cnccc2n1C1CC1
inactive: parasite % of control [2] 247% | z-score [4] -0.345 | z-score [5] -0.857 | z-score [6, 41] -0.391
86.3%: liver cell % of control [2]
-0.585: z-score [6, 42]
active: percent of negative control (+Dex) [3] 45%
-5.63: z-score [3]

COC(=O)c1c(NC(C)=O)c2cc(NCc3sccc3C)cnc2n1CC1CCCO1 (stereo not drawn)
0.989: z-score [6, 42]
inactive: z-score [6, 41] 0.213 | z-score [7] -0.82

CO[C@H]1C[C@@H]2CC[C@@H](C)[C@@](O)(O2)C(=O)C(=O)N2CCCC[C@H]2C(=O)O[C@H]([C@@H](C)C[C@@H]2CC[C@@H](OCCO)[C@H](OC)C2)CC(=O)[C@H](C)/C=C(\C)[C@H](O)[C@@H](OC)C(=O)[C@H](C)C[C@H](C)/C=C/C=C/C=C/1C
inactive: viability [1, 9] 103% | viability [1, 10] 135% | viability [1, 13] 106% | viability [1, 14] 120% | viability [1, 17] 120% | viability [1, 18] 115% | viability [1, 21] 115% | viability [1, 22] 112% | viability [1, 25] 111% | viability [1, 26] 119% | viability [1, 29] 110% | viability [1, 30] 111% | viability [1, 33] 115% | viability [1, 34] 103% | viability [1, 37] 123% | viability [1, 38] 120%
active: viability [1, 11] 91.8% | viability [1, 12] 83.4% | viability [1, 15] 88% | viability [1, 16] 74.1% | viability [1, 19] 85% | viability [1, 20] 72.9% | viability [1, 23] 79.5% | viability [1, 24] 72.3% | viability [1, 27] 86.3% | viability [1, 28] 73.1% | viability [1, 31] 88% | viability [1, 32] 67.8% | viability [1, 35] 73.4% | viability [1, 36] 60.4% | viability [1, 39] 69.5% | viability [1, 40] 59.4%

O=C(NCc1ccccc1)OCCO
inactive: remaining NAD [8] 10 nM

C[C@]12CC[C@H]3c4ccc(O)cc4CC[C@H]3[C@@H]1CC[C@H]2O
inactive: viability [1, 10] 130% | viability [1, 11] 103% | viability [1, 12] 110% | viability [1, 13] 105% | viability [1, 14] 111% | viability [1, 15] 101% | viability [1, 16] 116% | viability [1, 17] 109% | viability [1, 18] 124% | viability [1, 19] 104% | viability [1, 20] 112% | viability [1, 22] 115% | viability [1, 23] 109% | viability [1, 24] 112% | viability [1, 25] 100% | viability [1, 26] 119% | viability [1, 27] 108% | viability [1, 28] 109% | viability [1, 29] 108% | viability [1, 30] 118% | viability [1, 31] 100% | viability [1, 32] 114% | viability [1, 33] 100% | viability [1, 34] 124% | viability [1, 35] 110% | viability [1, 36] 113%
active: viability [1, 9] 95.7% | viability [1, 21] 99.5% | viability [1, 37] 81% | viability [1, 38] 94.8%
